Common to all, as to conditions: mRNA level, 48 h; actives raise or lower the signal
Read-out in assay [1]: MicroRNA 122 (MIR122), gene 406906
The assay can be described thus: LTEA_HepaRG_MIR122: Life Technologies and Expression Analysis (LTEA) Assay for MicroRNA 122 (MIR122) using HepaRG (AID 2283516). Also: the transcript read is the microRNA miR-122. The gist of the method:
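Differentiated human HepaRG cells in serum-free induction medium exposed 48 h to 8 half-log concentrations from 100 uM in 0.5% DMSO, duplicate. MIR122 quantified by Fluidigm TaqMan qRT-PCR, normalised to ACTB, GAPDH, POLR2A; fold change fitted bidirectionally versus DMSO.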

Read-out in assay [2]: matrix metalloproteinase-10 (MMP10), MMP10 (gene 4319)
The assay can be described thus: LTEA_HepaRG_MMP10: Life Technologies and Expression Analysis (LTEA) Assay for matrix metalloproteinase-10 (MMP10) using HepaRG (AID 2283517). The gist of the method: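 HepaRG, collagen I, ~100,000 cells/well; serum-free induction medium; 48 h exposure, duplicate, 8-pt half-log to 100 uM, 0.5% DMSO. Readout: TaqMan qRT-PCR, normalized to ACTB/GAPDH/POLR2A; bidirectional fit vs DMSO.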

Read-out in assay [3]: MYC, MYC (gene 4609)
The assay can be described thus: LTEA_HepaRG_MYC: Life Technologies and Expression Analysis (LTEA) Assay for MYC using HepaRG (AID 2283518). The gist of the method: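 qRT-PCR read-out of MYC transcript (Fluidigm TaqMan, housekeeping-normalized) after 48 h chemical exposure of HepaRG cells; eight concentrations, top 100 uM, half-log steps. Bidirectional curve fitting against 0.5% DMSO vehicle baseline.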

Read-out in assay [4]: matrix metalloproteinase-3 (MMP3), MMP3 (gene 4314)
The assay can be described thus: LTEA_HepaRG_MMP3: Life Technologies and Expression Analysis (LTEA) Assay for matrix metalloproteinase-3 (MMP3) using HepaRG (AID 2283519). The gist of the method:
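Differentiated human HepaRG cells, plated 48 h on collagen I, were exposed in duplicate for 48 h in serum-free induction medium to eight half-log concentrations up to 100 uM in 0.5% DMSO. MMP3 mRNA was quantified by TaqMan qRT-PCR, normalised to ACTB, GAPDH and POLR2A.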

Read-out in assay [5]: Phosphatase and tensin (PTEN), PTEN (gene 5728)
The assay can be described thus: LTEA_HepaRG_PTEN: Life Technologies and Expression Analysis (LTEA) Assay for Phosphatase and tensin (PTEN) using HepaRG (AID 2283523). In short, it runs like this: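 Differentiated human HepaRG cells, plated 48 h then switched to serum-free induction medium, were exposed in duplicate for 48 h to eight half-log concentrations up to 100 uM in 0.5% DMSO. PTEN mRNA measured by TaqMan qRT-PCR, normalized to ACTB/GAPDH/POLR2A, bidirectional fit versus DMSO.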

Read-out in assay [6]: solute carrier (SLC22A1), SLC22A1 (gene 6580)
Description: LTEA_HepaRG_SLC22A1: Life Technologies and Expression Analysis (LTEA) Assay for solute carrier (SLC22A1) using HepaRG (AID 2283524). The gist of the method: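 Human HepaRG cells were plated 48 h, switched to serum-free induction medium, then exposed in duplicate for 48 h to 8-point half-log series from 100 uM in 0.5% DMSO. SLC22A1 mRNA measured by qRT-PCR, normalized to ACTB/GAPDH/POLR2A, fitted bidirectionally versus DMSO.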

Read-out in assay [7]: Pyruvate Dehydrogenase Kinase 4 (PDK4), PDK4 (gene 5166)
The assay can be described thus: LTEA_HepaRG_PDK4: Life Technologies and Expression Analysis (LTEA) Assay for Pyruvate Dehydrogenase Kinase 4 (PDK4) using HepaRG (AID 2283525). In short, it runs like this: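 Differentiated human HepaRG cells, pre-cultured 48 h, were exposed in duplicate for 48 h in serum-free induction medium to eight half-log concentrations up to 100 uM in 0.5% DMSO. PDK4 mRNA was quantified by qRT-PCR, normalized to ACTB, GAPDH and POLR2A, bidirectional fitting versus DMSO.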

Read-out in assay [8]: NAD(P)H dehydrogenase [quinone] 1 (NQO1), NQO1 (gene 1728)
Description: LTEA_HepaRG_NQO1: Life Technologies and Expression Analysis (LTEA) Assay for NAD(P)H dehydrogenase [quinone] 1 (NQO1) using HepaRG (AID 2283526). The gist of the method: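 Differentiated human HepaRG cells in serum-free induction medium, dosed in duplicate for 48 h at 8 half-log concentrations up to 100 uM in 0.5% DMSO. NQO1 mRNA by qRT-PCR normalized to ACTB, GAPDH, POLR2A; bidirectional fit versus DMSO baseline.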

Read-out in assay [9]: Nuclear factor NF-kappa-B p105 subunit (Homo sapiens) (UniProt P19838)
The assay can be described thus: LTEA_HepaRG_NFKB1: Life Technologies and Expression Analysis (LTEA) Assay for Nuclear Factor Kappa B Subunit 1 (NFKB1) using HepaRG (AID 2283521).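 As to outcome: TaqMan qRT-PCR transcript normalised to ACTB GAPDH and POLR2A housekeeping genes.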 The gist of the method:
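Human HepaRG cells receive eight half-log concentrations, highest 100 uM, for 48 h. NFKB1 expression is then quantified by qRT-PCR and analysed for up- or down-regulation relative to 0.5% DMSO vehicle.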

Read-out in assay [10]: Nuclear factor erythroid 2-related factor 2 (Homo sapiens) (UniProt Q16236)
Description: LTEA_HepaRG_NFE2L2: Life Technologies and Expression Analysis (LTEA) Assay for Nuclear factor erythroid 2-related factor 2 (NFE2L2) Transcription Factor using HepaRG (AID 2283527).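 As to outcome: TaqMan qRT-PCR transcript level normalised to ACTB GAPDH and POLR2A housekeeping genes.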 The gist of the method: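 Differentiated human HepaRG cells in serum-free induction medium were exposed for 48 h to eight concentrations (top 100 uM, half-log dilutions, 0.5% DMSO), in duplicate. NFE2L2 mRNA was quantified by TaqMan qRT-PCR, normalized to ACTB, GAPDH and POLR2A, with bidirectional fitting versus DMSO.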

Broadly, the AC50 is the concentration at which the activity in the assay is half-maximal.

The source made the active and inactive calls. The calls were made as follows: active = hit-call score of the fitted dose curve at least 0.9, where 1 is the maximum; inactive = score below 0.9.

Sequence of Nuclear factor NF-kappa-B p105 subunit (Homo sapiens) (P19838 whole entry, looked up): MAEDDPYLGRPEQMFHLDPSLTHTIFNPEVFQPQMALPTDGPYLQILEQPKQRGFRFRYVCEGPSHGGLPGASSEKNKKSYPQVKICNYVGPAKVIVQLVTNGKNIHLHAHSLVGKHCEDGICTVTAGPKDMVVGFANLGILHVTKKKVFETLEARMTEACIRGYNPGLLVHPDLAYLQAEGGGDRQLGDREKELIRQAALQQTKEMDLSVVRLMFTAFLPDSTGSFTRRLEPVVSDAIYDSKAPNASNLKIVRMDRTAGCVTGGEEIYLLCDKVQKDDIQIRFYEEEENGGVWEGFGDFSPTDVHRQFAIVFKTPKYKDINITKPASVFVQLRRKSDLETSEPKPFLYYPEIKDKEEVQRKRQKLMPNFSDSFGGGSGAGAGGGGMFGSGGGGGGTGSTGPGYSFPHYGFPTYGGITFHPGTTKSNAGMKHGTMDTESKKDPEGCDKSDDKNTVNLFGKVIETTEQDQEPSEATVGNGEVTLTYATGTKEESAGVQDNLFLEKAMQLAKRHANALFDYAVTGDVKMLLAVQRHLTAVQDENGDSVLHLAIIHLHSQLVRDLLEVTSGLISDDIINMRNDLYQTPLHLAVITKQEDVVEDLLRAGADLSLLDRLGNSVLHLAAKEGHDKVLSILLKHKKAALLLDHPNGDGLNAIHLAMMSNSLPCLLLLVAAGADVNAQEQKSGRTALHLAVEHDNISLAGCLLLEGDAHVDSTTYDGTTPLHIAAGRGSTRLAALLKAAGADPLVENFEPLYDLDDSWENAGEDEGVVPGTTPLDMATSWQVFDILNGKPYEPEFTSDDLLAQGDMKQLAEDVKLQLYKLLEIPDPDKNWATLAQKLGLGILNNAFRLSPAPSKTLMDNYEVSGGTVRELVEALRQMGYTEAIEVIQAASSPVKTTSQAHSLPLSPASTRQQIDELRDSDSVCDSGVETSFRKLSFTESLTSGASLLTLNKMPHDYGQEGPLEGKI
Sequence of Nuclear factor erythroid 2-related factor 2 (Homo sapiens) (Q16236 whole entry, looked up): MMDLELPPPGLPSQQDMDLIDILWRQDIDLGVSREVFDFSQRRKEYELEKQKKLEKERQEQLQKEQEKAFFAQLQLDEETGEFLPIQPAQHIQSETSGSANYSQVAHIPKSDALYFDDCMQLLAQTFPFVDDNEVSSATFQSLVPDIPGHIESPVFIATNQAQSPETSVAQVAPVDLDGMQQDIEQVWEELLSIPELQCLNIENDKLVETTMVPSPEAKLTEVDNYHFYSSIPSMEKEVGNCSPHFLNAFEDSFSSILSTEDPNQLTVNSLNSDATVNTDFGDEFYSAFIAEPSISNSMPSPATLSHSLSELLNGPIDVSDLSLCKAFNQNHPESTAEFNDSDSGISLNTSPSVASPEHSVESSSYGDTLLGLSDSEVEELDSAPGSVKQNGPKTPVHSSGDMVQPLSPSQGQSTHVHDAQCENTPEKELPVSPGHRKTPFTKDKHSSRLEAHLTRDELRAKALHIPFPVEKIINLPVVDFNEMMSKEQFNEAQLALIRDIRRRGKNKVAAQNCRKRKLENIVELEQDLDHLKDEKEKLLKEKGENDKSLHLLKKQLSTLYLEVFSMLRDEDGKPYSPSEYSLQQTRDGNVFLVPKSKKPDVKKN

`CCCCc1oc2ccccc2c1C(=O)c1cc(I)c(OCCN(CC)CC)c(I)c1`: the AC50 in assay [1] was 70.4 µM (active); in assay [2], 54.7 µM (active); in [3], 68.7 µM (active); in [6], 70.6 µM (active); in assay [7], 59.2 µM (active). Further, the outcome in [4], in assay [5] and in assay [8] was inactive.

`CCC(C)c1ccccc1O` (stereo not given): the result in [1], in assay [2], in [3], in assay [4], in assay [9] and in assay [5] was inactive. The call in [6], in [7], in assay [8] and in assay [10] was inactive.

Regarding `O=C1NS(=O)(=O)c2ccccc21`, the compound was called inactive in assay [1], in assay [2], in [3], in [4], in assay [5] and in assay [6]. In addition, the compound was classed as inactive in [7], in assay [8] and in assay [10].

In the case of `O=C(CCCN1CCC(O)(c2ccc(Cl)cc2)CC1)c1ccc(F)cc1`, the compound was called inactive in assay [1], in assay [5] and in [8]. Moreover, the AC50 was 82.4 µM (active) in [2]; 73.6 µM (active) in assay [3]; 12.5 µM (active) in assay [4]; 85.5 µM (active) in assay [6]; 69.4 µM (active) in assay [7].

For `CCCCCCCCCCCCCCC`, the call in assay [1], in [2], in assay [3], in assay [4], in [9] and in [5] was inactive. The call in [6], in assay [7], in assay [8] and in [10] was inactive.

In the case of `CCCCCCCCCCCCOS(=O)(=O)O`, the AC50 in assay [1] is 86.2 µM (active); in [2], 70.2 µM (active); in assay [6], 77.5 µM (active); in [7], 36.9 µM (active). The result in assay [3], in assay [4], in assay [8] and in assay [10] was inactive.

As for `OCC(CO)(CBr)CBr`, the compound was called inactive in assay [1], in [2], in assay [3], in [4], in [9] and in assay [5]. The compound was classed as inactive in assay [6], in [7], in [8] and in [10].

As for `CS(=O)(=O)c1ccc([C@@H](CC2CCCC2)C(=O)Nc2cnccn2)cc1Cl`, the AC50 in assay [1] is 80.8 µM (active); in assay [2], 79.5 µM (active); in [3], 62.7 µM (active); in assay [6] it was 66.7 µM (active). Also, the call in assay [4], in [5], in assay [7] and in assay [8] was inactive.

For the compound `CCCCC(CC)C(=O)O` (stereo not given), the result in assay [1], in assay [2], in assay [3], in assay [4], in [5] and in [6] was inactive. For the same compound, the call in [7], in [8] and in [10] was inactive.

`CN(Cc1cnc2nc(N)nc(N)c2n1)c1ccc(C(=O)N[C@@H](CCC(=O)O)C(=O)O)cc1`: the call in assay [1], in assay [2], in assay [3], in assay [4], in assay [5] and in [8] was inactive. Besides, the result in [10] was inactive. Also, the AC50 is 0.137 µM (active) in assay [6] and 0.515 µM (active) in assay [7].

As to `N=C(N)c1ccc(OCCCCCOc2ccc(C(=N)N)cc2)cc1`, the AC50 was 3.63 µM (active) in [1]; 26.1 µM (active) in [2]; 3.56 µM (active) in [3]; 29.1 µM (active) in [9]; 29.9 µM (active) in [5]; 6.6 µM (active) in assay [6]. Further, the AC50 in assay [8] was 43.8 µM (active); in assay [10], 10.1 µM (active).

In the case of `O=C(c1ccccc1)c1ccccc1`, the result in [1], in assay [2], in assay [3], in assay [4], in assay [5] and in assay [6] was inactive. Moreover, the call in assay [7] and in [8] was inactive.

Take `CCCCC=O`: the compound was classed as inactive in assay [1], in assay [2], in [3], in assay [4], in assay [9] and in assay [5]. Besides, the call in assay [6], in assay [7], in assay [8] and in assay [10] was inactive.

On to `CC(=O)Nc1ccc(O)cc1`, for which the result in assay [1], in assay [2], in [3], in assay [4], in assay [5] and in assay [6] was inactive. The outcome in assay [7] and in assay [8] was inactive.

Take `Cc1[nH]nc2c1N=C(c1ccccc1Cl)c1cc([N+](=O)[O-])ccc1N2`: the AC50 in [1] is 7.26 µM (active); in [2] it was 5.91 µM (active); in assay [3] it was 82 µM (active); in assay [4] it was 9.48 µM (active); in assay [6] it was 5.69 µM (active); in [7] it was 0.37 µM (active). Also, in assay [10], the AC50 was 85.1 µM (active). Besides, the call in assay [5] and in assay [8] was inactive.

As to `CN(C)CCOC(c1ccccc1)c1ccccc1`, the call in assay [1], in assay [2], in assay [3], in assay [4], in assay [5] and in [6] was inactive. Further, the outcome in assay [7] and in [8] was inactive.

The values above are taken from PubChem BioAssay (EPA / NIEHS).
